Screens: PubChem BioAssay, several laboratories
TROY NFkB inh: TROY signaling inhibition; Q293 LMP1-TROYcd NF-kB luciferase reporter, 4 h; inhibition, % at 10 µM; 360,000 compounds, 0.98% hits; AID 1347056;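 active = compounds whose plate-normalised and pattern-corrected inhibition of the luciferase reporter signal at the single screening dose is 50% or more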
LMP1 NFkB inh: reduces LMP1-driven NF-kappaB luciferase signal. LMP1-induced NF-kappaB luciferase reporter cells, luminescence. 350,000 compounds, 0.69% hits. inhibition, % at 12.5 µM; in the data active = inhibition above about 41%;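 also: 0% = neutral control wells and 100% = reference inhibitor control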
TRPM1 prom inh: reduces MITF-dependent TRPM1 promoter luciferase signal; inhibition, % at 12.5 µM; SK-MEL-5 TRPM1 promoter luciferase, 24 h; 330,000 compounds, 0.83% hits;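 active = mean inhibition across replicates of 60% or more, whatever share of single replicates reaches that level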
Peg3 prom inh-1: inhibitors of Peg3 promoter; 360,000 compounds, 1.7% hits; inhibition, % at 20 µM; HeLa PEG-Prom luciferase reporter, luminescence, overnight;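 active = inhibition of at least 50% at 20 µM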
TWEAK-Fn14 inh: inhibitors of TWEAK-Fn14 interaction signaling; TWEAK-stimulated Fn14 reporter cells, luciferase luminescence, 8 h; inhibition, % at 10 µM; 360,000 compounds, 2% hits; AID 1159606; in the data active = inhibition above about 50%
Shn3 inh set2: inhibitors of Schnurri-3 3'UTR reporter in osteoblasts | Clone20 osteoblast Shn3 3'UTR firefly luciferase, 24 h | inhibition, % at 12.5 µM | 360,000 compounds, 0.52% hits | AID 588674;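 active = mean inhibition of at least 75% with every replicate also reaching 75%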;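 also: 0% = median of neutral control wells and 100% = pilot-screen positive control compound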
Peg3 prom inh-2: Peg3 promoter inhibition confirmation; shares compounds with Peg3 prom inh-1; HeLa PEG-Prom luciferase reporter, luminescence, overnight; inhibition, % at 20 µM; 1,300 compounds, 84% hits;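 active = at 20 µM dose, 40% or more inhibition averaged across four replicates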
* marks the source's active call; other numbers are inactive results; ? = inconclusive; . = no result shown. The list is not random: actives were taken first. Their share in the collection is about 4.1%.

SMILES	TROY NFkB inh	LMP1 NFkB inh	TRPM1 prom inh	Peg3 prom inh-1	TWEAK-Fn14 inh	Shn3 inh set2	Peg3 prom inh-2
CCCC(=O)NC(c1ccccc1)c1ccc2cccnc2c1O (configuration not stated)	12	40	65*	53*	13	93*	63*
O=C(N/N=C/c1c[nH]c2ccccc12)c1sc2ccccc2c1Cl	-30	-21	-36	-230	-25	-69	.
Clc1ccc(CN2CCc3c([nH]c4ccccc34)C2)cc1Cl	-3	-10	3	81*	-2	1	23
NNC(=O)c1cccc(COc2ccc(Br)cc2)c1	-67	38	-6	-202	-14	-22	.
Cc1ccc(OCC(=O)Nc2ccncc2)cc1	-34	5	-12	-33	-3	30	.
CCN1C(=O)C(=Cc2cccc(OC)c2Oc2ccc([N+](=O)[O-])cc2[N+](=O)[O-])SC1=S	-9	-70	88*	108*	91*	99*	72*
O=C(N/N=C/c1cccc2nccnc12)c1ccccc1O	-22	5	23	8	-28	45	.
S=C(NCc1ccccc1)NNc1nc2ccccc2[nH]1	10	-1	15	-21	0	-1	.
COc1cc(/C=N/O)ccc1OCc1ccc(C(=O)O)cc1	-50	86*	96*	86*	17	90*	69*
Cc1cc(-c2nc(-c3ccncc3)no2)ccc1[N+](=O)[O-]	-40	-18	-66	-225	8	-78	.
O=C(NC1CCCCC1)C(c1cccnc1)N(C(=O)CCl)c1cccc(Cl)c1 (configuration not stated)	9	19	83*	106*	44	-7	99*
O=C(COC(=O)c1ccccc1Br)NCC1CCCO1 (configuration not stated)	-21	-7	-6	-19	3	-11	.
CCCCCCCCCCOC(=O)c1csc2nnsc12	2	9	-5	13	1	9	.
CCOc1ccc(CCN2C(=S)N([C@@H](Cc3ccc(O)cc3)CN3CCC[C@@H]3CN3C(=S)NC[C@@H]3Cc3ccc(O)cc3)C[C@@H]2Cc2ccc(O)cc2)cc1	29	.	.	.	-8	.	.
Nc1c(C(=O)NCc2ccccc2)c2nc3ccccc3nc2n1CCCN1CCOCC1	-6	-61	-4	30	5	7	.
Cc1cc(C(=O)COC(=O)c2ccccc2Br)c(C)n1CC1CCCO1 (configuration not stated)	71*	75*	76*	54*	92*	?	78*
Cn1cc(CN2CCCC(C(=O)Nc3ccc(-c4cccc(F)c4)cc3)C2)cn1 (configuration not stated)	-33	-10	-3	53*	-12	14	77*
CN(CC(=O)Nc1ccc(F)cc1)C(=O)COC(=O)CNC(=O)c1ccc(Cl)cc1Cl	-17	-14	-7	-4	1	-13	.
Oc1[nH]c2ccc(Br)cc2c1N=NC(=S)N1CCOCC1	49	10	99*	76*	105*	97*	85*
CCOc1ccc(S(=O)(=O)N2CCOCC2)cc1NC(=O)CSCC(=O)Nc1ccc(OC)cc1	5	-4	3	-1	3	9	.
CN(C)Cc1csc(NC(=O)Nc2ccccc2Oc2ccccc2)n1	18	.	.	93*	7	0	20
CCOC(=O)CN(C(=O)CSc1nnc2c(n1)[nH]c1ccc(F)cc12)c1ccccc1	18	7	9	56*	18	38	49*
O=Nc1c(-c2c(O)[nH]c3cc(Br)ccc23)[nH]c2ccccc12	69*	-59	-5	101*	91*	-50	98*
COc1cc(N=Nc2c(O)c3ccccc3[nH]c2=O)c(OC)cc1N=Nc1ccccc1	36	11	26	59*	1	-4	83*
CCN1CCN(CCNC(=O)c2ccc(/C=C3\Sc4ccccc4N(Cc4ccccc4F)C3=O)cc2)CC1	65*	8	5	109*	-66	-3	99*
O=C(CSc1nc2c(c(=O)[nH]1)CCC2)Nc1cccc(F)c1	-12	-5	0	-11	0	6	.
CCOc1ccc2c(ccc(/C=C/c3cc(C)c4cccnc4c3O)[n+]2C)c1	4	0	75*	101*	5	87*	84*
